PubChem BioAssay (NCI)
Compounds without any hit were thinned out: in the full panel of roughly 83,000, 20% have a hit.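 Growth was measured after 48 h exposure to one concentration of compound in 96-well plates. Values under 10 count as active.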 Unmarked numbers belong to inactive results. Activity calls are given as the source filed them.

Each compound was assayed on NCI-H322M lung (assay: NCI-60 one-dose screen, 48 h (100 = growth as untreated, 0 = no growth, -100 = all killed)). Settings: 10 µM unless noted.

SMILES	growth
Fc1ccc(C2=NN(c3ccccc3)C(c3sc(N(CCCl)CCCl)nc3Cl)C2)cc1 (centres undefined)	82.3%
CC[C@H](C)[C@H](NC(=O)Nc1ccccc1)C(=O)N(C)[C@H](C[C@@H](OC(C)=O)c1nc(C(=O)N[C@@H](Cc2ccccc2)C[C@H](C)C(=O)OC)cs1)C(C)C	48.4%
c1ccc(CCN2CCCCC2Cc2ccccc2)cc1 (centres undefined)	78.5%
O=C(N/N=C/c1ccc(N(CCCl)CCCl)cc1)c1cc(=O)[nH]c(=O)[nH]1	92.9%
O=[As]c1ccc(C(=O)c2ccc(Oc3ccccc3)cc2)cc1 (centres undefined)	-79.1% (active)
O=[N+]([O-])c1cc([N+](=O)[O-])c(Cl)c(Cl)c1Cl	96.5%
Cc1cc(NC(=O)NCCOc2ccc(N3C(N)=NC(N)=NC3(C)C)cc2Cl)ccc1S(=O)(=O)F	43.4%
C=CCc1ccc(OC(=O)Cc2ccccc2)c(OC)c1	98.3%
CC(C)(O)/C=C/C(=O)[C@](C)(O)[C@H]1[C@H](O)C[C@@]2(C)[C@@H]3CC=C4[C@@H](C=C(O)C(=O)C4(C)C)[C@]3(C)C(=O)C[C@]12C	-20.1% (active)
C[C@]12CCc3sc(-c4ccc(Cl)cc4)nc3C1=CC[C@@H]1[C@@H]2CC[C@]2(C)C(=O)CC[C@@H]12	82.6%
O=C(CF)N(O)c1ccc(/C=C/c2ccccc2)cc1	71.4%
COc1ccc(/C=C(/C(=O)N2CCCC2)c2cc(OC)c(OC)c(OC)c2)cc1N	48.1%
Nc1nc(N)c(-c2ccc(Cl)c(Cl)c2)c(/C=C/c2ccc(S(=O)(=O)F)cc2)n1	89.8%
Oc1ccc(O)c2c1C1(Cl)C(Cl)=C(Cl)C2(Cl)C1(Cl)Cl	33.1%
CN(C)P1(N(C)C)=NP(N(C)C)(N(C)C)=NP(N(C)C)(N(C)C)=N1	98.8%
CCCCNCCc1ccccn1	113%

SMILES	growth
CNC(=O)Oc1cccc(OC)c1	132%
C=C=[CH][Sn]([c]1ccccc1)([c]1ccccc1)[c]1ccccc1	-15.6% (active)
NC(=O)SCC(=O)Nc1ccc([As](=O)(O)O)cc1	123%
C[C@]12CC[C@H]3[C@@H](C[C@@H]4N=C(c5ccc(O)cc5)S[C@@]45C[C@H](O)CC[C@]35C)[C@@H]1CC[C@@H]2O	92.8%
CC1(C)N=C(N)N=C(N)N1c1ccc(CCCCc2ccc(S(=O)(=O)F)cc2)cc1	31.2%
Nc1c(Br)cc2c3c(cccc13)-c1ccccc1-2	91.2%
COc1cc2c(cc1OC)CN(C)C(C)C2 (centres undefined)	106%
CC(C)C1c2ccc(O)cc2Oc2nc(N)c(C#N)c(N)c21 (centres undefined)	93.8%
c1ccc2nc(OCCN3CC3)ccc2c1	94%
CC1(C)N=C(N)N=C(N)N1c1ccc(CNC(=O)Nc2ccc(S(=O)(=O)F)c(Cl)c2)c(Cl)c1	46%
CSc1ccccc1NP1(=O)OCC(C)([N+](=O)[O-])CO1 (centres undefined)	126%
CC1COC(=O)C1 (centres undefined)	100%
C[CH2][Pb]([CH2]C)([CH2]C)[O]C(=O)COc1ccccc1	0.448% (active)
COc1ccc(/C=C\c2cc(OC)c(OC)c(OC)c2)cc1N/C=C\C(=O)c1c[nH]c2ccccc12	40.6%
OC1(c2ccc(Cl)cc2Cl)c2ccccc2C2=NCCN21 (centres undefined)	98.6%
O=C(Nc1ccc(S(=O)(=O)F)cc1)Oc1ccccc1	94.8%

The compounds below were run on HOP-62 NSCLC in the same assay as above. Settings: 10 µM unless noted.

SMILES	growth
CC(=O)O[C@H]1CCC2(C)C(=CCC3C2CCC2(C)/C(=N/OC(=O)c4ccc(N(CCCl)CCCl)cc4)CCC32)C1 (some centres undefined)	-60.8% (active)
COc1ccc2c(c1)NC1=C(C(=O)OC1)C2c1cc(OC)c(OC)c(OC)c1 (centres undefined)	44.2%
C=CCC1(CC)C(=O)NC(=S)NC1=O	97.9%
NC(Cc1ccc2c(c1)OCO2)c1ccc2c(c1)OCO2 (centres undefined)	105%
Nc1c(Br)cc([N+](=O)[O-])cc1[N+](=O)[O-]	117%
c1ccc(-c2ccc3ccccc3[o+]2)cc1	96.2%
CCCC(C)(C)c1ccc2c(c1)OC(C)(C)[C@@H]1CC=C(C)C[C@@H]21	90.4%
CC1(CF)NC(=O)NC1=O (centres undefined)	107%

Each compound was assayed on NCI-H460 lung in the same assay as above. Settings: 10 µM unless noted.

SMILES	growth
Fc1ccc(C2=NN(c3ccccc3)C(c3sc(N(CCCl)CCCl)nc3Cl)C2)cc1 (centres undefined)	90.7%
CC[C@H](C)[C@H](NC(=O)Nc1ccccc1)C(=O)N(C)[C@H](C[C@@H](OC(C)=O)c1nc(C(=O)N[C@@H](Cc2ccccc2)C[C@H](C)C(=O)OC)cs1)C(C)C	1.7% (active)
c1ccc(CCN2CCCCC2Cc2ccccc2)cc1 (centres undefined)	116%
CC(=O)O[C@H]1CCC2(C)C(=CCC3C2CCC2(C)/C(=N/OC(=O)c4ccc(N(CCCl)CCCl)cc4)CCC32)C1 (some centres undefined)	21%
O=C(N/N=C/c1ccc(N(CCCl)CCCl)cc1)c1cc(=O)[nH]c(=O)[nH]1	39%
O=[As]c1ccc(C(=O)c2ccc(Oc3ccccc3)cc2)cc1 (centres undefined)	-31.9% (active)
Cc1cc(NC(=O)NCCOc2ccc(N3C(N)=NC(N)=NC3(C)C)cc2Cl)ccc1S(=O)(=O)F	9.44% (active)
COc1ccc2c(c1)NC1=C(C(=O)OC1)C2c1cc(OC)c(OC)c(OC)c1 (centres undefined)	4.55% (active)
C=CCc1ccc(OC(=O)Cc2ccccc2)c(OC)c1	105%
CC(C)(O)/C=C/C(=O)[C@](C)(O)[C@H]1[C@H](O)C[C@@]2(C)[C@@H]3CC=C4[C@@H](C=C(O)C(=O)C4(C)C)[C@]3(C)C(=O)C[C@]12C	-20.8% (active)
C[C@]12CCc3sc(-c4ccc(Cl)cc4)nc3C1=CC[C@@H]1[C@@H]2CC[C@]2(C)C(=O)CC[C@@H]12	72.5%
C=CCC1(CC)C(=O)NC(=S)NC1=O	111%
NC(Cc1ccc2c(c1)OCO2)c1ccc2c(c1)OCO2 (centres undefined)	104%
O=C(CF)N(O)c1ccc(/C=C/c2ccccc2)cc1	13%
COc1ccc(/C=C(/C(=O)N2CCCC2)c2cc(OC)c(OC)c(OC)c2)cc1N	13.5%
Nc1nc(N)c(-c2ccc(Cl)c(Cl)c2)c(/C=C/c2ccc(S(=O)(=O)F)cc2)n1	77%
Nc1c(Br)cc([N+](=O)[O-])cc1[N+](=O)[O-]	103%
Oc1ccc(O)c2c1C1(Cl)C(Cl)=C(Cl)C2(Cl)C1(Cl)Cl	55.3%
CN(C)P1(N(C)C)=NP(N(C)C)(N(C)C)=NP(N(C)C)(N(C)C)=N1	107%
CCCCNCCc1ccccn1	107%

SMILES	growth
CNC(=O)Oc1cccc(OC)c1	115%
C=C=[CH][Sn]([c]1ccccc1)([c]1ccccc1)[c]1ccccc1	-78.8% (active)
NC(=O)SCC(=O)Nc1ccc([As](=O)(O)O)cc1	101%
C[C@]12CC[C@H]3[C@@H](C[C@@H]4N=C(c5ccc(O)cc5)S[C@@]45C[C@H](O)CC[C@]35C)[C@@H]1CC[C@@H]2O	41.9%
CC1(C)N=C(N)N=C(N)N1c1ccc(CCCCc2ccc(S(=O)(=O)F)cc2)cc1	12.3%
Nc1c(Br)cc2c3c(cccc13)-c1ccccc1-2	88.4%
COc1cc2c(cc1OC)CN(C)C(C)C2 (centres undefined)	106%
CC(C)C1c2ccc(O)cc2Oc2nc(N)c(C#N)c(N)c21 (centres undefined)	107%
c1ccc2nc(OCCN3CC3)ccc2c1	72.3%
CC1(C)N=C(N)N=C(N)N1c1ccc(CNC(=O)Nc2ccc(S(=O)(=O)F)c(Cl)c2)c(Cl)c1	7.59% (active)
c1ccc(-c2ccc3ccccc3[o+]2)cc1	97.2%
CSc1ccccc1NP1(=O)OCC(C)([N+](=O)[O-])CO1 (centres undefined)	101%
CC1COC(=O)C1 (centres undefined)	102%
C[CH2][Pb]([CH2]C)([CH2]C)[O]C(=O)COc1ccccc1	4.05% (active)
COc1ccc(/C=C\c2cc(OC)c(OC)c(OC)c2)cc1N/C=C\C(=O)c1c[nH]c2ccccc12	6.44% (active)
CCCC(C)(C)c1ccc2c(c1)OC(C)(C)[C@@H]1CC=C(C)C[C@@H]21	106%
OC1(c2ccc(Cl)cc2Cl)c2ccccc2C2=NCCN21 (centres undefined)	105%
CC1(CF)NC(=O)NC1=O (centres undefined)	112%
O=C(Nc1ccc(S(=O)(=O)F)cc1)Oc1ccccc1	102%
